Assay results reported in PubChem BioAssay (NCATS).
Inconclusive results are not listed. The source made the active and inactive calls. Calls follow the shape of the dose curve; as a rule, active = well fitted cell-killing curve with a large enough effect; inconclusive = small, poorly fitted or top-dose-only effect; inactive = flat fitted curve, though single readings scatter.

Test: Quantitative highthroughput screen to assess conditional lethalithy of NOMO1 cells grown in RPMI1640 with untreated serum (RPMI+s) (AID 1963876); also: nearly all actives have a fitted effect of over 35% in size
Conditions: NOMO1 AML cells in RPMI+serum, CellTiter-Glo viability, 48 h; series mostly up to 45.8 µM; viability: at the top concentration
From the text: Assay Provider: Jason Cantor Ph.D.
Department of Biochemistry
University of Wisconsin-Madison, Madison, WI, USA
Chemical screening studies have identified drug sensitivities across hundreds of cancer cell lines but most putative therapeutics fail to translate. Discovery and development of drug candidates in models that more accurately reflect nutrient levels in human blood is a major challenge. Here we performed high-throughput screens in conventional versus Human Plasma-Like Medium (HPLM) to identify compounds that were "missed" when screening using the artificial culture condition. Sets of conditional anticancer compounds spanned phases of clinical development and included non-oncology drugs were assessed. […] We also traced conditional phenotypes for several chemotherapeutics to availability of HPLM-specific metabolites and confirmed others for compounds whose reported targets are encoded by nonessential genes. Our findings establish generalizable strategies for exploiting conditional lethality in HPLM to reveal therapeutic candidates and mechanisms of action in cancer cells.
Described herein are the results of each viability screens against three cell lines: NOMO1 (an acute myeloid leukemia cell line); P12-Ichikawa (a T-cell acute lymphoblastic leukemia); and SEM (a B-cell ALL). Each assay was screened using 3 different cell culture media: homemade human plasma-Like medium with 10% dialyzed fetal bovine serum (HPLM+ds); RPMI1640 with 10% untreated FBS and 5mM glucose (RPMI+s); and RPMI1640 with 10% dialyzed fetal bovine serum and 5 mM glucose (RPMI+ds).
PROTOCOL TABLE (as described by Inglese J, Shamu CE and Guy RK. 2007)
SEQUENCE No. (e.g., 1, 2, 3, etc.); […] (e.g., Cells, Incubation, Reagent, etc.); VALUE and DESCRIPTION.
1; Cells; 5 uL; white, solid bottom 1536-well Greiner assay plate.
2; Compounds; 23 nL; Kalypsis pin tool (Wako USA) equipped with a 1536-well pin head to transfer to the assay plates.
3; Incubation; 48 hours; 37C incubation.
4; Reagent; 3 uL; CellTiter Glo (Promega).
5; Incubation; 5 min, room temperature
6; Detection; Luminescence, Viewlux PerkinElmer.
NOTES (numbers refer to Sequence numbers above)
1. Briefly, 5 ul of cell reagent was dispensed using a Multidrop Combi Dispenser. The NOMO1 and SEM cells were plated at 500 cells/well and the P12-Ichikawa line at 1000 cells/well.
2. After seeding the cells, 23 nL of MIPE 4.1 library compounds (in DMSO) were added to each plate using a Kalypsys 1536 Pintool dispenser. Bortezomib at final concentration of […] and DMSO were added to each plate as positive and negative controls respectively. For each screen, MIPE 4.1 compounds were added over an eleven-point concentration range […] in 3-fold dilutions.
3. Each plate was covered with a stainless steel gasketed lid to prevent evaporation and incubated for 48 hour at 37C, 95% relative humidity, and 5% CO2.
4-5. Three microliter CellTilter-GloTM luminescent substrate mix (Promega) reagent was added to the assay plate and incubated at room temperature for 5 min.
6. The luminescence signal was measured using a ViewLux (PerkinElmer) multiplate reader with a 2 second exposure time per plate. Data for each compound were normalized as percent viability such that measurements for DMSO and the empty well controls in each plate were defined as 100% and 0%, respectively.
Potency is read from the fitted curve at half-maximal effect.

Row | Structure (SMILES) | viability | Potency
1 | CN(C)c1ccc(Nc2nc(N)n(C(=O)c3c(F)cccc3F)n2)cc1 | 96.2% (inactive) | 
2 | COc1ccc(C2=N[C@H](c3ccc(Cl)cc3)[C@H](c3ccc(Cl)cc3)N2C(=O)N2CCNC(=O)C2)c(OC(C)C)c1 |  | 23.5 µM (active)
3 | CC(C)c1onc(-c2c(Cl)cccc2Cl)c1COc1ccc(C=Cc2cccc(C(=O)O)c2)c(Cl)c1 | 89.7% (inactive) | 
4 | C[C@H](c1ccc(F)cc1CCCC(=O)O)N(c1cc(F)ccc1F)S(=O)(=O)c1ccc(Cl)cc1 | 98.1% (inactive) | 
5 | NNC(=O)c1ccncc1 | 104% (inactive) | 
6 | CC(C)OC(=O)CCCC=CC[C@@H]1[C@H](C=C[C@@H](O)COc2cccc(C(F)(F)F)c2)[C@H](O)C[C@@H]1O |  | 33.2 µM (active)
7 | C[C@@H]1CCO[C@H]2Cn3cc(C(=O)NCc4ccc(F)cc4F)c(=O)c(O)c3C(=O)N12 | 110% (inactive) | 
8 | O=C(CCN1CCN(C(=O)OCc2cc(Cl)cc(Cl)c2)CC1)c1ccc2[nH]c(=O)oc2c1 | 90.1% (inactive) | 
9 | N[C@@H](CC(=O)N1CCn2c(nnc2C(F)(F)F)C1)Cc1cc(F)c(F)cc1F | 100% (inactive) | 
10 | c1ccc2c(Cc3c[nH]c4ccccc34)c[nH]c2c1 | 98.6% (inactive) | 
11 | CCc1nc(-c2cccc(C)c2)c(-c2ccnc(NC(=O)c3ccccc3)c2)s1 | 94.5% (inactive) | 
12 | CON(C)C(=O)N1N=C(c2cc(F)ccc2F)S[C@@]1(CCCN)c1ccccc1 |  | 0.0209 µM (active)
13 | COc1cc(C=CC(=O)CC(=O)C=Cc2ccc(O)c(OC)c2)ccc1O |  | 38.2 µM (active)
14 | COc1cc([C@@H]2c3cc4c(cc3[C@H](O)[C@H]3COC(=O)[C@H]23)OCO4)cc(OC)c1OC |  | 0.0042 µM (active)
15 | Cc1cc(=O)oc2cc(O)ccc12 | 101% (inactive) | 
16 | O=C(C=Cc1cccc(S(=O)(=O)Nc2ccccc2)c1)NO |  | 17.1 µM (active)
17 | C[C@@H]1COC(Nc2ccc3ncnc(Nc4ccc(OCc5nccs5)c(Cl)c4)c3c2)=N1 | 78.5% (inactive) | 
18 | CC(C)C[C@@H](N)[C@H](O)C(=O)N[C@H](C(=O)N[C@H](C(=O)N[C@@H](CC(=O)O)C(=O)O)C(C)C)C(C)C | 104% (inactive) | 
19 | CC(O)C1C(=O)N2C(C(=O)O)=C(SC3CNC(C(=O)N(C)C)C3)C(C)C12 (stereo not given) | 95.7% (inactive) | 
20 | CCC(C)(Oc1ccc(C2(c3ccc(OC(C)(CC)C(=O)O)cc3)CCCCC2)cc1)C(=O)O (stereo not given) | 95.3% (inactive) | 

Row | Structure (SMILES) | viability | Potency
21 | O=C(C=Cc1c(C(=O)O)[nH]c2cc(Cl)cc(Cl)c12)Nc1ccccc1 | 94.7% (inactive) | 
22 | NC1(C(=O)N[C@@H](CCO)c2ccc(Cl)cc2)CCN(c2ncnc3[nH]ccc23)CC1 |  | 10.5 µM (active)
23 | COC(=O)[C@@H]1[C@H]2C[C@@H]3c4[nH]c5ccccc5c4CCN3C[C@@H]2CC[C@@H]1O |  | 0.526 µM (active)
24 | COc1cccc2nc(-c3cccs3)nc(NN3C(=O)C=C(C)C3=O)c12 |  | 1.48 µM (active)
25 | C=CC[N+]1([C@H]2C[C@H]3[C@@H]4CC[C@H]5C[C@H](O)[C@@H](N6CCOCC6)C[C@]5(C)[C@@H]4CC[C@]3(C)[C@H]2OC(C)=O)CCCC1 | 91.8% (inactive) | 
26 | COc1ccc([C@@H]2CNC(=O)C2)cc1OC1CCCC1 | 102% (inactive) | 
27 | COC(=O)N[C@H](C(=O)N1CCC[C@@H]1c1ncc(-c2ccc(-c3ccc(-c4cnc([C@@H]5CCCN5C(=O)[C@@H](NC(=O)OC)C(C)C)[nH]4)cc3)cc2)[nH]1)C(C)C | 95% (inactive) | 
28 | Cc1cn[nH]c1 | 89.9% (inactive) | 
29 | Cc1ccccc1C(=O)c1ccc(Nc2ccc(Br)cc2N)cc1Cl | 87% (inactive) | 
30 | O=C(Nc1cccnn1)N1CCC(=Cc2cccc(Oc3ccc(C(F)(F)F)cn3)c2)CC1 | 97.1% (inactive) | 
31 | O=C(NCC1CN(c2ccc(N3CCOCC3=O)cc2)C(=O)O1)c1ccc(Cl)s1 (stereo not given) |  | 0.418 µM (active)
32 | COCCOc1nc(-c2ccc(Cl)c(Cl)c2)n(-c2ccc(NC(=O)CCl)cc2)n1 | 97.5% (inactive) | 
33 | CCOC(=O)N1CCN([N+]([O-])=NOc2cc(ON=[N+]([O-])N3CCN(C(=O)OCC)CC3)c([N+](=O)[O-])cc2[N+](=O)[O-])CC1 | 106% (inactive) | 
34 | CC(=O)CC(c1ccccc1)c1c(O)c2ccccc2oc1=O (stereo not given) | 113% (inactive) | 
35 | Cc1ccc(C)c(OCCCC(C)(C)C(=O)O)c1 | 108% (inactive) | 
36 | COc1ccc2cc([S+]([O-])Cc3ncc(C)c(OC)c3C)nc2c1 | 98% (inactive) | 
37 | CCn1cc(C(=O)O)c(=O)c2cc(F)c(N3CCNC(C)C3)c(F)c21 (stereo not given) | 92.5% (inactive) | 
38 | O=C(O)c1cc(O)c2c(c1)C(=O)c1cccc(O)c1C2=O | 104% [at 92.2 µM] (inactive) | 
39 | CC(C)c1ccccc1Cc1cc(C(=O)Nc2ccc(S(=O)(=O)c3ccccc3C(C)(C)C)cc2)c(O)c(O)c1O | 92.9% (inactive) | 
40 | N[C@@H]1CONC1=O | 97.1% (inactive) | 
